# Laboratory results published in the supplement of paper PMC8728848.
# About 410 targets per protein were measured; listed, in parts, are those with the strongest signals and a random draw of the rest.
# How the values were obtained:
# Test in all cases: glycan array binding signal (z-score within array); higher = stronger binding
# Conditions in all cases: glycan notation: IUPAC condensed, linker removed
# [1] = target: Fuc(a1-2)Gal(b1-4)GlcNAc(b1-3)Gal(b1-4)GlcNAc
# Procedure, shortened: (§1)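 The Consortium for Functional Glycomics database supplied 3228 glycan arrays, of which those lacking an available protein sequence were dropped. The binding signal, a within-array Z-score, was averaged across arrays of the same protein sequence and across linkers. Negative scores can be read as non-binding.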
# [2] = target: Fuc(a1-2)Gal(b1-4)GlcNAc(b1-3)Gal(b1-4)GlcNAc(b1-2)Man(a1-3)[Fuc(a1-2)Gal(b1-4)GlcNAc(b1-3)Gal(b1-4)GlcNAc(b1-2)Man(a1-6)]Man(b1-4)GlcNAc(b1-4)GlcNAc
# Procedure, shortened: as §1
# [3] = target: Fuc(a1-2)Gal(b1-4)[Fuc(a1-3)]GlcNAc
# Procedure, shortened: as §1
# [4] = target: Fuc(a1-2)Gal(b1-4)[Fuc(a1-3)]GlcNAc(b1-2)Man(a1-3)[Fuc(a1-2)Gal(b1-4)[Fuc(a1-3)]GlcNAc(b1-2)Man(a1-6)]Man(b1-4)GlcNAc(b1-4)[Fuc(a1-6)]GlcNAc
# Procedure, shortened: as §1
# [5] = target: Fuc(a1-2)Gal(b1-4)[Fuc(a1-3)]GlcNAc(b1-2)[Fuc(a1-2)Gal(b1-4)[Fuc(a1-3)]GlcNAc(b1-4)]Man(a1-3)[Fuc(a1-2)Gal(b1-4)[Fuc(a1-3)]GlcNAc(b1-2)Man(a1-6)]Man(b1-4)GlcNAc(b1-4)GlcNAc
# Procedure, shortened: as §1
# [6] = target: Fuc(a1-2)Gal(b1-4)[Fuc(a1-3)]GlcNAc(b1-3)GalNAc
# Procedure, shortened: as §1
# [7] = target: Fuc(a1-2)Gal(b1-4)[Fuc(a1-3)]GlcNAc(b1-3)[Neu5Ac(a2-6)Gal(b1-4)GlcNAc(b1-6)]Gal(b1-4)Glc
# Procedure, shortened: as §1
# [8] = target: Fuc(a1-2)Gal6S(b1-4)Glc6S
# Procedure, shortened: as §1
# [9] = target: Fuc(a1-2)[Gal(a1-3)]Gal(b1-4)GlcNAc(b1-2)Man(a1-3)[Fuc(a1-2)[Gal(a1-3)]Gal(b1-4)GlcNAc(b1-2)Man(a1-6)]Man(b1-4)GlcNAc(b1-4)GlcNAc
# Procedure, shortened: as §1
# [10] = target: Fuc(a1-2)[Gal(a1-3)]Gal(b1-4)[Fuc(a1-3)]GlcNAc(b1-3)GalNAc
# Procedure, shortened: as §1
# [11] = target: Fuc(a1-2)[GalNAc(a1-3)]Gal(b1-3)GlcNAc
# Procedure, shortened: as §1
# [12] = target: Fuc(a1-2)[GalNAc(a1-3)]Gal(b1-3)GlcNAc(b1-2)Man(a1-3)[Fuc(a1-2)[GalNAc(a1-3)]Gal(b1-3)GlcNAc(b1-2)Man(a1-6)]Man(b1-4)GlcNAc(b1-4)[Fuc(a1-6)]GlcNAc
# Procedure, shortened: as §1
# [13] = target: Fuc(a1-2)[GalNAc(a1-3)]Gal(b1-4)GlcNAc(b1-3)Gal(b1-4)GlcNAc
# Procedure, shortened: as §1
# [14] = target: Fuc(a1-2)[GalNAc(a1-3)]Gal(b1-4)[Fuc(a1-3)]GlcNAc(b1-3)GalNAc
# Procedure, shortened: as §1
# [15] = target: Fuc(a1-3)[GalNAc(b1-4)]GlcNAc
# Procedure, shortened: as §1
# [16] = target: Gal(a1-3)Gal(b1-3)[Fuc(a1-4)]GlcNAc(b1-2)Man(a1-3)[Gal(a1-3)Gal(b1-3)[Fuc(a1-4)]GlcNAc(b1-2)Man(a1-6)]Man(b1-4)GlcNAc(b1-4)GlcNAc
# Procedure, shortened: as §1
# Gal(b1-3)Gal(b1-4)GlcNAc = target: Gal(b1-3)Gal(b1-4)GlcNAc
# Procedure, shortened: as §1
# Gal(b1-3)GalNAc = target: Gal(b1-3)GalNAc
# Procedure, shortened: as §1
# [17] = target: Gal(b1-3)GalNAc(a1-3)[Fuc(a1-2)]Gal(b1-4)Glc
# Procedure, shortened: as §1
# [18] = target: Gal(b1-3)GalNAc(a1-3)[Fuc(a1-2)]Gal(b1-4)GlcNAc
# Procedure, shortened: as §1
# Gal(b1-3)GalNAc(b1-3)Gal = target: Gal(b1-3)GalNAc(b1-3)Gal
# Procedure, shortened: as §1
# [19] = target: Gal(b1-3)GalNAc(b1-3)Gal(a1-4)Gal(b1-4)Glc
# Procedure, shortened: as §1
# [20] = target: Gal(b1-3)GalNAc(b1-4)Gal(b1-4)Glc
# Procedure, shortened: as §1
# [21] = target: Gal(b1-3)GalNAc(b1-4)[Neu5Ac(a2-3)]Gal(b1-4)Glc
# Procedure, shortened: as §1
# Gal(b1-3)GlcNAc = target: Gal(b1-3)GlcNAc
# Procedure, shortened: as §1
# [22] = target: Gal(b1-3)[Fuc(a1-4)]GlcNAc
# Procedure, shortened: as §1
# [23] = target: Gal(b1-3)[Neu5Ac(a2-6)]GalNAc
# Procedure, shortened: as §1
# [24] = target: Gal(b1-3)[Neu5Ac(b2-6)]GalNAc
# Procedure, shortened: as §1
# [25] = target: Gal(b1-4)GalNAc(b1-3)[Fuc(a1-2)]Gal(b1-4)GlcNAc
# Procedure, shortened: as §1
# [26] = target: Gal(b1-4)GlcNAc(b1-2)[Gal(b1-4)GlcNAc(b1-6)]Man(a1-6)[Gal(b1-4)GlcNAc(b1-2)Man(a1-3)]Man(b1-4)GlcNAc(b1-4)[Fuc(a1-6)]GlcNAc
# Procedure, shortened: as §1
# [27] = target: Gal(b1-4)GlcNAc(b1-3)Gal(b1-4)GlcNAc(b1-2)[Gal(b1-4)GlcNAc(b1-3)Gal(b1-4)GlcNAc(b1-6)]Man(a1-6)[Gal(b1-4)GlcNAc(b1-3)Gal(b1-4)GlcNAc(b1-2)Man(a1-3)]Man(b1-4)GlcNAc(b1-4)[Fuc(a1-6)]GlcNAc
# Procedure, shortened: as §1
# GalNAc(b1-3)GlcNAc = target: GalNAc(b1-3)GlcNAc
# Procedure, shortened: as §1
# GalNAc3S(b1-4)GlcNAc = target: GalNAc3S(b1-4)GlcNAc
# Procedure, shortened: as §1
# Glc(b1-4)Glc = target: Glc(b1-4)Glc
# Procedure, shortened: as §1
# [28] = target: GlcNAc(a1-3)Gal(b1-4)GlcNAc
# Procedure, shortened: as §1
# [29] = target: GlcNAc(b1-2)[GlcNAc(b1-4)]Man(a1-3)[GlcNAc(b1-4)][GlcNAc(b1-2)[GlcNAc(b1-6)]Man(a1-6)]Man(b1-4)GlcNAc(b1-4)[Fuc(a1-6)]GlcNAc
# Procedure, shortened: as §1
# [30] = target: GlcNAc(b1-3)Gal(b1-4)GlcNAc(b1-3)Gal(b1-4)GlcNAc(b1-2)Man(a1-3)[GlcNAc(b1-3)Gal(b1-4)GlcNAc(b1-3)Gal(b1-4)GlcNAc(b1-2)Man(a1-6)]Man(b1-4)GlcNAc(b1-4)[Fuc(a1-6)]GlcNAc
# Procedure, shortened: as §1
# [31] = target: GlcNAc(b1-3)[GlcNAc(b1-6)]GalNAc
# Procedure, shortened: as §1
# Kdn(a2-6)Gal(b1-4)GlcNAc = target: Kdn(a2-6)Gal(b1-4)GlcNAc
# Procedure, shortened: as §1
# [32] = target: Man(a1-2)Man(a1-3)[Man(a1-6)]Man(a1-6)[Man(a1-2)Man(a1-3)]Man(b1-4)GlcNAc(b1-4)GlcNAc
# Procedure, shortened: as §1
# [33] = target: Man(a1-3)[Man(a1-6)]Man(a1-6)[Man(a1-3)]Man(b1-4)GlcNAc(b1-4)GlcNAc
# Procedure, shortened: as §1
# [34] = target: Neu5Ac(a2-3)Gal(b1-3)GalNAc6S
# Procedure, shortened: as §1
# [35] = target: Neu5Ac(a2-3)Gal(b1-3)GlcNAc(b1-4)Gal(b1-4)Glc
# Procedure, shortened: as §1
# [36] = target: Neu5Ac(a2-3)Gal(b1-3)GlcNAc(b1-6)GalNAc
# Procedure, shortened: as §1
# Neu5Ac(a2-3)Gal(b1-4)Glc = target: Neu5Ac(a2-3)Gal(b1-4)Glc
# Procedure, shortened: as §1
# [37] = target: Neu5Ac(a2-3)Gal(b1-4)GlcNAc(b1-2)[Neu5Ac(a2-3)Gal(b1-4)GlcNAc(b1-4)]Man(a1-3)[GlcNAc(b1-4)][Neu5Ac(a2-3)Gal(b1-4)GlcNAc(b1-4)Man(a1-6)]Man(b1-4)GlcNAc(b1-4)GlcNAc
# Procedure, shortened: as §1
# [38] = target: Neu5Ac(a2-3)Gal(b1-4)GlcNAc(b1-3)Gal
# Procedure, shortened: as §1
# [39] = target: Neu5Ac(a2-3)Gal(b1-4)GlcNAc(b1-3)Gal(b1-4)GlcNAc(b1-3)Gal(b1-4)GlcNAc
# Procedure, shortened: as §1
# Neu5Ac(a2-3)GalNAc = target: Neu5Ac(a2-3)GalNAc
# Procedure, shortened: as §1
# [40] = target: Neu5Ac(a2-6)Gal(b1-4)GlcNAc(b1-2)Man(a1-3)[Gal(b1-4)GlcNAc(b1-2)Man(a1-6)]Man(b1-4)GlcNAc(b1-4)GlcNAc
# Procedure, shortened: as §1
# [41] = target: Neu5Ac(a2-6)GalNAc(b1-4)GlcNAc6S
# Procedure, shortened: as §1
# [42] = target: Neu5Ac(a2-8)Neu5Ac(a2-3)[Gal(b1-3)GalNAc(b1-4)]Gal(b1-4)Glc
# Procedure, shortened: as §1
# [43] = target: Neu5Ac(a2-8)Neu5Ac(a2-8)Neu5Ac
# Procedure, shortened: as §1
# Neu5Gc(a2-6)GalNAc = target: Neu5Gc(a2-6)GalNAc
# Procedure, shortened: as §1
binder,measurement,setting,value
"Epa3 (Candida glabrata), Q6VBI8_CANGB (protein) MGSSHHHHHHSSGLVPRGSHMNDLGFSLFEKRELSSQNPFGYPIGCSPQDVAIIPGLTMELYSYPIVSGTPPNCYDASYVDPEYPRTGYLKRKMVGKSTGVTGNLNYKYSVEKACMVKYGNLPAGYNYNEPLTVSNFTMILYGYFKAQTTGLHTFFVNADDLLYINFGAGNAFDCCKREDSKTKLGEYVAYDIWHVDSSKNKVSLFLEKDLYYPIRMFFNNIGKDSSLDLSFSVNGATDQISDFSGYLYSVPDQPDTCPAHIGYDTTCR",glycan array binding signal (z-score),[1],-0.314
same,glycan array binding signal (z-score),[2],0.01
same,glycan array binding signal (z-score),[3],-0.32
same,glycan array binding signal (z-score),[4],0.042
same,glycan array binding signal (z-score),[5],0.047
same,glycan array binding signal (z-score),[6],0.718
same,glycan array binding signal (z-score),[7],-0.262
same,glycan array binding signal (z-score),[8],0.004
same,glycan array binding signal (z-score),[9],-0.263
same,glycan array binding signal (z-score),[10],0.123
same,glycan array binding signal (z-score),[11],-0.201
same,glycan array binding signal (z-score),[12],-0.205
same,glycan array binding signal (z-score),[13],-0.246
same,glycan array binding signal (z-score),[14],2.94
same,glycan array binding signal (z-score),[15],0.843
same,glycan array binding signal (z-score),[16],-0.23
same,glycan array binding signal (z-score),Gal(b1-3)Gal(b1-4)GlcNAc,3.61
same,glycan array binding signal (z-score),Gal(b1-3)GalNAc,2.99
same,glycan array binding signal (z-score),[17],3.57
same,glycan array binding signal (z-score),[18],3.87
same,glycan array binding signal (z-score),Gal(b1-3)GalNAc(b1-3)Gal,8.62
same,glycan array binding signal (z-score),[19],3.07
same,glycan array binding signal (z-score),[20],17
same,glycan array binding signal (z-score),[21],2.86
same,glycan array binding signal (z-score),Gal(b1-3)GlcNAc,-0.202
same,glycan array binding signal (z-score),[22],-0.142
same,glycan array binding signal (z-score),[23],4.98
same,glycan array binding signal (z-score),[24],0.622
same,glycan array binding signal (z-score),[25],-0.192
same,glycan array binding signal (z-score),[26],-0.134
same,glycan array binding signal (z-score),[27],0.064
same,glycan array binding signal (z-score),GalNAc(b1-3)GlcNAc,-0.122
same,glycan array binding signal (z-score),GalNAc3S(b1-4)GlcNAc,-0.277
same,glycan array binding signal (z-score),Glc(b1-4)Glc,-0.201
same,glycan array binding signal (z-score),[28],-0.2
same,glycan array binding signal (z-score),[29],-0.314
same,glycan array binding signal (z-score),[30],0.201
same,glycan array binding signal (z-score),[31],-0.176
same,glycan array binding signal (z-score),Kdn(a2-6)Gal(b1-4)GlcNAc,-0.334
same,glycan array binding signal (z-score),[32],-0.175
same,glycan array binding signal (z-score),[33],-0.086
same,glycan array binding signal (z-score),[34],-0.264
same,glycan array binding signal (z-score),[35],0.022
same,glycan array binding signal (z-score),[36],-0.336
same,glycan array binding signal (z-score),Neu5Ac(a2-3)Gal(b1-4)Glc,-0.174
same,glycan array binding signal (z-score),[37],-0.312
same,glycan array binding signal (z-score),[38],-0.282
same,glycan array binding signal (z-score),[39],-0.435
same,glycan array binding signal (z-score),Neu5Ac(a2-3)GalNAc,-0.308
same,glycan array binding signal (z-score),[40],-0.331
same,glycan array binding signal (z-score),[41],-0.236
same,glycan array binding signal (z-score),[42],2.2
same,glycan array binding signal (z-score),[43],-0.342
same,glycan array binding signal (z-score),Neu5Gc(a2-6)GalNAc,-0.066
